Rows were chosen to be rich in hits. Some 8.1% of all compounds tested hit in one or more screens of this group.
Sfp inh = qHTS Assay for Inhibitors of Bacillus subtilis Sfp phosphopantetheinyl transferase (PPTase). 4'-phosphopantetheinyl transferase ffp (Bacillus subtilis), Q9F4F7. Potency, µM, usual class: inhibitors. AID 1490, 2009. Biochemical Sfp PPTase activity, qHTS. 3.5% of 310,000 active;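 also: the enzyme is Sfp with the accession as filed and its product quenches rhodamine fluorescence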
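Compounds were incubated with enzyme (final 15 nM) for 15 min at room temperature before substrate addition started the reaction. Fluorescence at 525 nm excitation, 598 nm emission was recorded immediately and after 30 minutes.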
RORg inh = qHTS for inhibitors of ROR gamma transcriptional activity. Drosophila S2 Gal4-RORgamma UAS-luciferase reporter, 20 h. Potency, µM (titrated, usually from 53.6 µM), hits mostly inhibitors. 5.4% of 310,000 active. AID 2551, 2010; also: nearly all actives have a fitted effect of over 60% in size
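Drosophila Schneider cells stably carrying a metallothionein-driven Gal4 DBD–ROR gamma fusion and a UAS-Photinus luciferase reporter were exposed to compound for 1 hr, then induced with copper sulfate (700 uM final) for 20 hr at ambient temperature before luminescence reading.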
Gal4-VP16 FLuc = VP16 counterscreen qHTS for inhibitors of ROR gamma transcriptional activity. 3.5% of 310,000 active. Drosophila S2 Gal4-VP16 UAS-luciferase, luminescence, 20 h. Potency, µM (top dose mostly 53.6 µM), usual class: inhibitors;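 also: Gal4-VP16 expression switched on by copper sulfate through the metallothionein promoter; nearly all actives have a fitted effect of over 50% in size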
ClpP mod = qHTS Assay for Activators of ClpP; purified B. subtilis ClpP, FRET peptide cleavage, 20 min; ATP-dependent Clp protease proteolytic subunit (Bacillus subtilis (strain 168)), P80244; Potency, µM (doses to about 57.5 µM); 1.9% of 340,000 active; active = well fitted falling curve with a large enough effect; inconclusive = small, poorly fitted or top-dose-only effect; inactive = no such curve, though single readings can be large or run the other way; also: the source files actives as falling curves though it sought activators and does not explain the sign; nearly all actives have a fitted effect of over 65% in size
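Buffer: 100 mM Tris/HCl pH8, 100 mM KCl, 0.05% low protease BSA, 2.5% glycerol, 0.01% Tween-20. ClpP 10 microg/mL final; 20 min RT; delta FRET normalized to ADEP and DMSO controls.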
Epigenetic derep = Quantitative High-Throughput Screen for Regulators of Epigenetic Control. murine LDR cells, GFP reporter derepression, 30 h. Potency, µM (series often up to 53.9 µM), most hits filed as activators. 0.2% of 280,000 active. AID 1865, 2009; also: nearly all actives have a fitted effect of over 60% in size
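Murine LDR cells bearing a silenced CMV-driven GFP reporter were exposed to compound for 30 h at 37 C. After PBS washes, GFP-positive cells (20-120 um objects) counted by laser-scanning microplate cytometry.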
PINK1 expr mod = A Quantitative High throughput Screen to Identify Chemical Modulators of PINK1 Expression. PINK1 immunofluorescence, high-content cytometry, 24 h. Potency, µM (doses to about 76.6 µM), actives largely listed as activators. 0.2% of 410,000 active; active = well fitted activation curve with a large enough effect; inconclusive = small, poorly fitted or top-dose-only effect; cell line not stated here; also: nearly all actives have a fitted effect of over 65% in size
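Stable cell line, 250 cells/well, 12 h attachment; compounds pinned at 5 concentrations, 24 h; CCCP control. Fixed with nuclear dye, primary antibodies 12 h at 10 degrees C, secondary plus cell stain; laser-scanning cytometer read.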
Numbers stand for hits; - = inactive; ? = inconclusive; . = no result shown; [ ] = remark or other dose. Unless noted, calls follow the shape of the dose curve; as a rule, active = well fitted curve in the direction sought with a large enough effect; inconclusive = small, poorly fitted or top-dose-only effect, or another doubt; inactive = no such curve, though single readings can be large; an effect the other way counts as inactive or inconclusive.

SMILES	Sfp inh	RORg inh	Gal4-VP16 FLuc	ClpP mod	Epigenetic derep	PINK1 expr mod
COc1cccc(C(=O)n2nc(-c3ccco3)nc2NCc2cccs2)c1	.	.	.	-	-	-
CCC(=O)NCc1nc2ccccc2n1Cc1ccccc1F	-	-	-	-	-	-
CCN(CC)C(=O)COc1ccc2c(c1)C(=O)CC(C)(C)O2	-	-	-[10 µM]	-	-	-
COc1cccc(NC(=O)Nc2cccc(C)n2)c1	-	-	-	-	.	-
N#Cc1c(-c2ccco2)nc(SCC(=O)Nc2cccc(Cl)c2)[nH]c1=O	50.1µM	-	-	-	-	.
Cc1c(/C=C/c2ccnc3ccccc23)ccc(N(C)C)c1C	.	.	.	-	.	-
COc1ccc([N+](=O)[O-])cc1C1NN=C(c2ccccc2O)S1 (stereo unspecified)	-	-	-	-	-	-
O=C(O)c1cc(Oc2ccc([N+](=O)[O-])cc2)cc(Oc2ccc([N+](=O)[O-])cc2)c1	-	-	-	.	.	.
CC(=O)c1cccc(NS(=O)(=O)c2ccc(-c3cnc(C4CC4)o3)cc2)c1	-	-	8.91µM	-	.	-
C[C@@H]1OC(O[C@H]2[C@H](Oc3cc(O)c4c(=O)c(O)c(-c5ccc(O)cc5)oc4c3)O[C@H](CO)[C@@H](O)[C@@H]2O)[C@H](O)[C@H](O)[C@H]1O (stereo partly specified)	-	-	-	.	.	.
Cc1ccc(NC(=O)CCC(=O)N/N=C/c2cc([N+](=O)[O-])ccc2O)cc1	-	13µM	14µM	-	-	-
CCC1CN(CCNC(=O)c2cccc(N3CCCC3=O)c2)Cc2cc(OC)ccc2O1 (stereo unspecified)	.	.	.	.	.	-
COc1ccc([N+](=O)[O-])cc1NC(=O)c1ccccc1SC	-	-	-	28µM	-	-
CCN(CC)c1nc(C)c(C(=S)Nc2cc([N+](=O)[O-])ccc2Cl)s1	-	3.2µM	-	.	-	-
COc1cc2c(cc1OC)C1=NC(=O)CN1C(SCc1ccccc1C)=N2	-	?	-	18µM	?	.
COc1ccc2c(Cl)c(C(=O)NCCCn3ccnc3)sc2c1	-	-	-	-	-	-
CC(C)(C)n1nnnc1C(c1ccccc1)N1CCN(C(=O)c2ccco2)CC1 (stereo unspecified)	.	.	.	-	.	-
O=C1/C(=C/c2ccco2)CCc2ccccc21	56µM	?	?	-	-	-
Cc1nn(C)cc1/C=C/C(=O)c1cccs1	-	-	?	?	-	-
COc1cc(-c2nc3ccccn3c2/N=C/c2ccc(F)cc2)ccc1O	50.1µM	-	-	.	-	-
CCOc1ccccc1NC(=O)CCc1c(C)nn(-c2ccc(N3CCOCC3)nn2)c1C	.	.	.	-	-	-
COc1cc(-c2ccc(Cl)cn2)cc2c1OCCN(S(=O)(=O)C[C@]13CC[C@H](CC1=O)C3(C)C)C2	.	.	.	.	.	-
COc1ccc(C(=O)Nc2nc3ccccc3[nH]2)cc1	-	2.8µM	6.3µM	.	.	-
COc1ccc(Nc2nnc(SCc3cc(=O)n4ccsc4n3)s2)cc1	56.2µM	-	-	-	-	-
c1ccc(-c2csc(Nc3cccnc3)n2)cc1	31.6µM	-	-	.	-	-
SMILES	Sfp inh	RORg inh	Gal4-VP16 FLuc	ClpP mod	Epigenetic derep	PINK1 expr mod
Cc1ccn2c(Nc3ccc4c(c3)OCO4)c(-c3ccco3)nc2c1	.	.	.	-	-	-
O=C1CNC(=S)N1C1CCCCCC1	-	11.2µM	-	.	.	-
CCCn1c(SCc2ccc(C(=O)OC)o2)nc2ccccc2c1=O	-	-	-	.	.	-
CCOc1ccc(CCNC(=O)c2ccc3c(c2)c(C)c(C)n3Cc2ccccc2)cc1OCC	.	.	.	?	-	-
CCN(CC)CCN(Cc1cc2ccc(C)c(C)c2[nH]c1=O)C(=S)NCc1ccco1	56.2µM	-	-	-	-	-
O=C(NC(NC(=S)Nc1ccc(F)c([N+](=O)[O-])c1)C(Cl)(Cl)Cl)C(c1ccccc1)c1ccccc1 (stereo unspecified)	-	3.98µM	5.01µM	.	.	.
